Records with an inconclusive call do not appear. Calls of active or inactive are those of the source. Rule for the calls: active = hit-call score of the fitted dose curve at least 0.9, where 1 is the maximum; inconclusive = response in the unintended direction; inactive = score below 0.9.
Target: rat Neurokinin-1 Receptor (NK1), Tacr1 (gene 24807) (UniProt P14600)
Assay: NVS_GPCR_rNK1: NovaScreen (NVS) G Protein-Coupled Receptor Assay for rat Neurokinin-1 Receptor (NK1) (AID 2283309)
Experimental: NVS_GPCR_rNK1 is a biochemical, single-readout assay that uses extracted gene-proteins from Rat submaxillary gland membranes in a tissue-based cell-free assay. Measurements were taken 1 hour after chemical dosing in a 48-well plate.NVS_GPCR_rNK1 is one of one assay component(s) measured or calculated from the NVS_GPCR_rNK1 assay. It is designed to make measurements of radioligand binding, a form of binding reporter, as detected with scintillation counting signals by Filter-based radiodetection technology.Data from the assay component NVS_GPCR_rNK1 was analyzed into 1 assay endpoint. This assay endpoint, NVS_GPCR_rNK1, was analyzed in the positive analysis fitting direction relative to DMSO as the negative control and baseline of activity. Using a type of binding reporter, loss-of-signal activity can be used to understand changes in the binding as they relate to the gene Tacr1. Furthermore, this assay endpoint can be referred to as a primary readout, because the performed assay has only produced 1 assay endpoint. To generalize the intended target to other relatable targets, this assay endpoint is annotated to the gpcr intended target family, where the subfamily is rhodopsin-like receptor.
Binding assays used specific radioligands (tritiated, iodinated) with non-radioactive competitive displacement ligands in agonist or antagonist protocols (as indicated) and various reference compounds and inhibitors to titrate specific binding to receptors and transporters. Most enzyme assays (CYPs, kinases, phosphatases, proteases, HDACs) used recombinant protein and specific substrates (fluorescence mostly, some colorimetric and radioactive) and inhibitors, followed by a biochemical separation of substrate and product. All assays for the biochemical HTS were initially run in duplicate at a single concentration (10 uM for CYP450 assays and 25 uM for all others). […] Each assay was run with positive and negative controls, and concurrent controls on every plate. The follow-up (secondary) screen tested active chemical-pairs in concentration series, as well as a few additional assays not tested in the primary screen, some selected negative inactives, and several cases re-run in the concentration series for confirmatory purposes.

Chain of rat Neurokinin-1 Receptor (NK1), Tacr1 (gene 24807) (P14600 whole entry, looked up): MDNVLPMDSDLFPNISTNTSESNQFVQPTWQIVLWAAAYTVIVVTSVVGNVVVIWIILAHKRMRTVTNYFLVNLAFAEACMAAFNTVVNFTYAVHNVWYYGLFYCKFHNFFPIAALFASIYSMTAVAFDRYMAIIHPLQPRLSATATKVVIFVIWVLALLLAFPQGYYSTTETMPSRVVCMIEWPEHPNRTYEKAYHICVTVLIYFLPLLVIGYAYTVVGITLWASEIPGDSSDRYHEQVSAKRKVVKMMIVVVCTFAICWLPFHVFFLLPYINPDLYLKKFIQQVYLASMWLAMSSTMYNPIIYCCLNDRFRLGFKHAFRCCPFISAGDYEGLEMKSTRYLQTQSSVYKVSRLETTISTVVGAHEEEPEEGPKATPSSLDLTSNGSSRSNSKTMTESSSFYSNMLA

**Q.** CCCCC(CC)COC(=O)CCCCCCCCC(=O)OCC(CC)CCCC (stereo not given) was tested. Which outcome did it give?
**A.** inactive

**Q.** With CCOC(=O)c1ccc(C2CCC(NC[C@H](O)COc3ccc(O)c(NS(C)(=O)=O)c3)CC2)cc1 (stereo not given in full) as the molecule, how does the outcome read?
**A.** inactive

**Q.** Which AC50 does the source give for COc1ccc(-n2nc(C(F)F)cc2-c2ccc(S(C)=O)cc2)cc1 (stereo not given) here?
**A.** 25 µM (active)

**Q.** CNS(=O)(=O)c1cc(C(=O)N2CCC(CCN3C4CCC3CC(n3c(C)nc5ccccc53)C4)(c3cccc(F)c3)CC2)c(Cl)cc1F (stereo not given) was tested. Which AC50 did it give?
**A.** 25 µM (active)

**Q.** With Cn1c(=O)cc(Oc2ccc(F)cc2F)c2cnc(NCC(C)(C)O)nc21 as the molecule, how does the AC50 read?
**A.** 20.3 µM (active)

**Q.** For CCOc1cccc(-n2cc(C(=O)N3CCN(c4cc(C(=O)O)c5ccccc5c4)CC3)nc2-c2ccc(C)cc2)c1, which AC50 is on record?
**A.** 14.8 µM (active)

**Q.** How did the outcome turn out when Cc1[nH]cnc1C[C@H]1CCc2c(C)c3ccccc3n2C1=O was run?
**A.** inactive

**Q.** How did the outcome turn out when CCCN(C1CCN(C(=O)C2CCNCC2)CC1)[C@@H]1CCc2ccc(OC)cc2C1 was run?
**A.** inactive

**Q.** How did the AC50 turn out when CC[C@H]1CC[C@H](NCc2cc3c(cc2OC)[C@H]2C[C@H]2C(=O)N3C)[C@H](c2ccccc2)N1 was run?
**A.** 0.296 µM (active)

**Q.** Which outcome does the source give for CCOC(=O)CC(CC(=O)OCC)(OC(C)=O)C(=O)OCC here?
**A.** inactive
